Rows were chosen to be rich in hits. Some 19% of all compounds tested hit in one or more screens of this group.
HT1080NT lethal = kills 2HG-producing HT-1080-NT fibrosarcoma cells | AID 686970 | Potency, µM (highest dose often 46.1 µM), inactives show top-dose activity, negative = less viability, actives largely listed as cytotoxic | actives 1.6% (n = 360,000) | HT-1080-NT fibrosarcoma viability, CellTiter-Glo ATP luminescence, 48 h;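 note: NT is the 2HG producing partner of a matched IDH1 knockdown line; potency is the fitted concentration of half-maximal effect; 0% = DMSO-treated cells and -100% = media-only wells without cells; nearly all actives have a fitted effect of over 55% in size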
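Viability by CellTiter-Glo luminescence after 48 h compound exposure at 37C of HT-1080-NT cells (750/well, RPMI, 5% FBS). % activity scaled between DMSO wells and medium-only wells, then curve-fitted and categorized by curve class.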
uPA generation = inhibitors of cell surface uPA generation; cell surface uPA generation assay, qHTS; Potency, µM (doses to about 38.3 µM), inactives show at the top dose activity change, negative = inhibition, most hits filed as inhibitors; actives 0.31% (n = 330,000); AID 540303; active = well fitted inhibition curve with a large enough effect; inconclusive = small, poorly fitted or top-dose-only effect; inactive = no such curve, though single readings can be large or run the other way; tested in mouse RAW 264.7 cells; note: potency is the fitted concentration of half-maximal effect; nearly all actives have a fitted effect of over 55% in size
DT40 TDP1 CPT = growth inhibition of DT40 Tdp1-/-;hTDP1 cells with camptothecin (screen for TDP1 inhibitors). actives 12% (n = 420,000). Potency, µM (highest dose often 46.2 µM), without a hit: top-dose activity change, negative = growth inhibition, usual class: inhibitors. chicken DT40 Tdp1-/-;hTDP1 cells + 20 nM CPT, ATP luminescence, 48 h. AID 686979; note: potency is the fitted concentration of half-maximal effect; nearly all actives have a fitted effect of over 55% in size
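Chicken DT40 Tdp1-/- cells complemented with human TDP1, 400 cells/well, exposed to compounds plus 20 nM camptothecin for at least 48 h at 37 C; viability read as ATP content by CellTiter-Glo luminescence.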
IL1B secr inh = blocks inflammasome-driven IL-1 beta release; THP-1 LPS/ATP IL-1B secretion, AlphaLISA, 16 h; active compounds read low; activity change, % at 57.5 µM; actives 4.7% (n = 360,000); in the data active = activity change below about -50%; inconclusive = mostly about -30% to -49%
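THP-1 cells pretreated 1 hr with compounds (up to 57.5 uM final), then stimulated with LPS (250 ng/mL final) plus ATP (1.25 mM final); secreted IL-1B measured by AlphaLISA after 16 hr, decreased signal indicating inhibition.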
DT40 TDP1 no CPT = qHTS for Inhibitors of human tyrosyl-DNA phosphodiesterase 1 (TDP1): qHTS in cells in absence of CPT | AID 686978, 2013 | actives 15% (n = 420,000) | Potency, µM (doses to about 46.2 µM), without a hit: at the highest dose activity change, negative = growth inhibition, actives largely listed as inhibitors | DT40 Tdp1-/- hTDP1 cells, no CPT, ATP luminescence, 48 h; note: potency is the fitted concentration of half-maximal effect; nearly all actives have a fitted effect of over 55% in size
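Luminescent ATP content (CellTiter-Glo) served as the growth readout. Knockout chicken DT40 cells expressing human TDP1 were exposed to compounds without camptothecin for a minimum 48 hr at 37 °C.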
HT1080 IDH1KD tx = kills HT-1080 cells with IDH1 knockdown; HT-1080 IDH1 knockdown viability, ATP luminescence, 48 h; Potency, µM (top dose mostly 46.1 µM), for the others: at the top dose activity, negative = toxicity, hits mostly cytotoxic; actives 2% (n = 360,000); AID 686971;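 note: potency is the fitted concentration of half-maximal effect; 0% = DMSO wells and -100% = cell-free medium wells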
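HT-1080-IDH1KD cells (IDH1 knocked down), 750/well in RPMI with 5% FBS, treated with compound 48 h at 37 degrees C. Viability by CellTiter-Glo luminescence, normalised to DMSO and no-cell wells; concentration-response curves classed.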
* marks the source's active call; other numbers are inactive results; i = inactive; ? = inconclusive; / = no result shown. Unless noted, calls come from the whole dose curve; as a rule, active = well fitted curve in the direction sought with a large enough effect; inconclusive = small, poorly fitted or top-dose-only effect, or another doubt; inactive = no such curve, though single readings can be large; an effect the other way counts as inactive or inconclusive. Unless noted, % is set by controls: 0 for no effect and ±100 for the full control effect.

SMILES	HT1080NT lethal	uPA generation	DT40 TDP1 CPT	IL1B secr inh	DT40 TDP1 no CPT	HT1080 IDH1KD tx
CCOC(=O)[C@@H](NC(=O)/C=C/[C@H]1O[C@@H](n2ccc(=O)[nH]c2=O)[C@H](O)[C@@H]1O)C(C)C	22%	/	4%	11	3%	27%
Cc1nn(Cc2ccccc2Cl)c(Cl)c1/C=C/C(=O)OCC(=O)NC(N)=O	2%	6%	?	-3	2.3µM*	-2%
CCCCCCN(C(=O)CCCN1C(=O)NC(c2ccc(-c3ccccc3)cc2)C(C(=O)OCc2ccccc2)=C1C)C(C)C(=O)NCCCC (stereo not drawn)	-14%	?	?	?	16µM*	-5%
CCCNC(=O)C1(C)CCCN(Cc2ccc(-c3ccccc3)cc2)C1 (stereo not drawn)	?	/	6.5µM*	?	5.8µM*	?
CN(C)CCCN(C(=O)c1ccc(S(=O)(=O)N2CCc3ccccc32)cc1)c1nc2ccc(F)cc2s1	-8%	-3%	?	-81*	?	?
O=C(CCCC(=O)N/N=C/c1ccccc1C(=O)O)N/N=C/c1ccccc1C(=O)O	8%	13%	-20%	10	-19%	13%
O=C(CNC(=O)c1ccc(Br)o1)NCc1ccccc1Cl	4%	-3%	11%	i	-3%	-7%
CCOC(=O)CC1(NC(=O)c2cc(COc3c(F)cccc3F)on2)CCCCC1	-5%	2%	12µM*	-9	8.2µM*	-5%
COC(=O)c1ccc(NC(=O)C(=O)NCCc2csc(-c3ccc(F)cc3)n2)cc1	/	/	-20%	/	-2%	/
O=C(CSc1nnc(COc2ccc(Cl)cc2)o1)N(c1ccccc1)C1CCS(=O)(=O)C1 (stereo not drawn)	-16%	/	?	-17	13µM*	-23%
Cc1cc(N(C)C)ccc1N=Nc1ccc2ncccc2c1	-1%	-2%	?	-9	?	-3%
CCOc1cc(S(=O)(=O)NCc2ccncc2)c(C)cc1C	-21%	3%	-12%	35	-25%	-2%
Cc1cc(C)n(CCc2nc(-c3ccc(C(C)(C)C)cc3)cs2)n1	-5%	?	23µM*	-51*	12µM*	-10%
CCN=C(NCC)SC1CC(=O)N(c2ccc(F)cc2)C1=O (stereo not drawn)	6%	8%	0%	-3	-7%	1%
Cc1cc(C)c(C)c(S(=O)(=O)N2CCC(C(=O)NNC(=O)c3ccccc3O)CC2)c1C	-21%	-5%	?	31	16µM*	?
Clc1ccc(/C=N/N2CCN(Cc3ccccc3Cl)CC2)cc1	4%	4%	-1%	-22	?	14%
CSCCC(C(=O)NCc1ccccc1)n1c(-c2ccc3c(c2)CCO3)nc2ccccc21 (stereo not drawn)	-6%	/	?	-14	?	-11%
Cc1ccc(Cl)cc1N1CCN(C(=O)c2noc(C(C)C)c2[N+](=O)[O-])CC1	?	?	23µM*	-81*	?	?
CCOC(=O)C1(Cc2ccccc2C)CCCN(C(=O)c2ccc(OC)o2)C1 (stereo not drawn)	0%	11%	?	-6	-11%	-3%
O=C(CCNC(=O)N1CC(=O)Nc2ccccc21)NCc1ccc(Cl)cc1	7%	/	2%	23	-14%	0%
CCN(CC)c1ccc(N=Cc2cc(Br)ccc2O)cc1	?	?	16µM*	-2	?	?
O=C(O)COc1cccc(-c2ocnc2-c2nc(-c3ccccc3)c(-c3ccccc3)o2)c1	/	/	-3%	/	2%	/
CC(C)N(Cc1ccccc1)S(=O)(=O)c1cccs1	4%	-26%	-27%	41	26µM*	-1%
Cc1ccc(-c2cccc(C3CC=CC4C3C(=O)N(Cc3ccccc3)C4c3ccc4ccccc4c3)c2)cc1 (stereo not drawn)	-1%	8%	18µM*	45	13µM*	-2%
CCOCCCNC(=O)c1cc(=O)n(Cc2cccc(C)c2)c2ccccc12	-5%	-15%	?	21	21µM*	-18%
SMILES	HT1080NT lethal	uPA generation	DT40 TDP1 CPT	IL1B secr inh	DT40 TDP1 no CPT	HT1080 IDH1KD tx
Cc1ccc(Nc2cc(-c3ccccc3)nc(C)n2)cc1	/	/	?	/	26µM*	/
C=CCn1c(SCC(=O)NCc2ccco2)nc2ccccc2c1=O	-5%	2%	-2%	32	-26%	0%
Cn1nc(C(=O)OCC(=O)Nc2cccc(S(=O)(=O)N3CCCC3)c2)c2ccccc2c1=O	14%	-6%	-28%	4	-27%	1%
CCC(C)Sc1ccc(-c2nc3ccc(C)cn3c2NCc2ccccc2)cc1OC (stereo not drawn)	?	5.6µM*	21µM*	-100*	16µM*	?
CSc1ccc(CN2CCC2(C)C(=O)NC2CCN(Cc3ccccc3)CC2)cc1 (stereo not drawn)	-9%	/	26µM*	-10	18µM*	-7%
COc1cccc(NC(=O)Cn2c(=O)n(Cc3nc(-c4ccccc4)no3)c(=O)c3ccccc32)c1	/	/	-24%	/	?	/
CS(=O)(=O)N1CCC(Oc2cccc(C(=O)NCCCC3CCCC3)c2)CC1	8%	-13%	?	?	21µM*	-1%
Cc1ccc(Cn2c(=N)c(C(=O)NCC3CCCO3)cc3c(=O)n4ccccc4nc32)cc1 (stereo not drawn)	-2%	-2%	?	-1	?	-20%
O=[N+]([O-])c1ccc(CSc2ncnc3c2ncn3[C@@H]2O[C@H](CO)[C@@H](O)[C@H]2O)cc1	0%	-8%	?	-24	13µM*	-13%
N/C(=N\OC(=O)CC1CCCCC1)c1ccc(Cl)cc1	15%	3%	-2%	-13	9%	9%
O=C(c1ccc(F)cc1F)N1CCC(c2nc(-c3ccc(S(=O)(=O)N4CCCC4)cc3)no2)CC1	/	/	4%	/	-25%	/
COc1cc(C=O)ccc1OCCOCCOc1ccc(Cl)cc1	3%	4%	?	6	?	-10%
CN(Cc1ccccc1)C(=O)Nc1ccc(Cl)cc1	2%	-15%	-2%	?	-19%	-2%
CCc1ccc(NC(=O)COc2cccc(-n3cnnn3)c2)cc1	-3%	-1%	1%	-9	-20%	-8%
O=C(Cc1ccccc1)NCCc1csc2nc(-c3ccc(Cl)cc3)nn12	/	/	12µM*	/	9.2µM*	/

Screens (PubChem BioAssay)
